Records with an inconclusive call do not appear. Where a call stands in place of a potency, no number is given. A number with no mark means an inactive call. Activity calls are given as the source filed them. Unless noted, the call rests on the fitted dose curve; in most records, active means well fitted curve in the direction sought with a large enough effect; inconclusive means small, poorly fitted or top-dose-only effect, or another doubt; inactive means no such curve, though single readings can be large; an effect the other way counts as inactive or inconclusive. *1 amine or outer side, *2 acyl side, *3 side chain or, on linkers, in order; H or OH if unused. Where a SMILES comes first, the peptide text is derived from it. Bridges are numbered along the chain shown (N, C = ends). [ ]: non-standard residue; d: D form. The star is where a group is joined. pTerphenylCO(4''-OnC5H11) = CCCCCOc1ccc(-c2ccc(-c3ccc(C(=O)*)cc3)cc2)cc1; Orn(4R-OH,5R-OH) = O=C([C@H](C[C@@H](O)[C@@H](O)N[*:3])N[*:1])[*:2]; hTyr(3S-OH,4S-OH) = N[C@H](C(=O)O)[C@H](O)[C@@H](O)c1ccc(O)cc1; Pro(3S-OH,4S-Me) = C[C@H]1CN[C@H](C(=O)O)[C@H]1O; Hyp = O=C(O)[CH]1C[CH](O)CN1; Phe(ol) = N[CH](CO)Cc1ccccc1; Iva = CC[C](C)(N)C(=O)O; Aib = CC(C)(N)C(=O)O
Tests used:
[1] = target: Calcium and integrin-binding protein 1 (Homo sapiens) (UniProt Q99828); assay: Confirmatory qHTS for Identification of Calcium Integrin Binding Protein 1 (CIB1) Competitor (AID 1508617); further: nearly all actives have a fitted effect of over 65% in size; further: potency means the concentration at half of the fitted maximal effect
Method in brief: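 Binding competition between test compounds and fluorescent alphaIIb peptide for 1 uM CIB1-GST is monitored by FP at 480/540 nm. Final compound range is up to 114 uM; unlabeled peptide serves as reference competitor.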

[2] = target: Cytochrome P450 2D6 (Homo sapiens) (UniProt P10635); assay: Cytochrome P450 family 2 subfamily D member 6 (CYP2D6) small molecule antagonists: luciferase biochemical (cell-free) qHTS assay (AID 1645840; active means well fitted curve in the direction sought with a large enough effect in the repeat runs; an effect the other way counts as inactive or inconclusive; further: nearly all actives have a fitted effect of over 55% in size; further: potency means the concentration at half of the fitted maximal effect; on activity change, negative = inhibition: series mostly up to about 57 µM)
Method in brief: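 P450-Glo CYP2D6 system: proluciferin substrate converted by enzyme to luciferin, read by luminescence proportional to activity. Enzyme-substrate mix with compound 10 min at room temperature, then NADPH regeneration 1 h before detection reagent.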

[3] = target: Calcium and integrin-binding protein 1 (Homo sapiens) (UniProt Q99828); assay: Primary qHTS for Identification of Calcium Integrin Binding Protein 1 (CIB1) Competitor (AID 1508620);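 further: GST tagged CIB1 binding a fluorescein labelled alphaIIb integrin peptide tracer; top concentration of the series differs between compounds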
Method in brief: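 Fluorescence polarization competition: CIB1-GST (1 uM final) preincubated with compound 15 min at room temperature, then FITC-labeled alphaIIb peptide (100 nM final) added for another 15 min. Polarization read at Ex 480/Em 540.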

[4] = qHTS to identify inhibitors of the type 1 interferon - major histocompatibility complex class I in skeletal muscle: primary screen against the NCATS Mechanism Interrogation Plate v5.0 (MIPE) Libary (AID 1347411); further: nearly all actives have a fitted effect of over 65% in size
Method in brief: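 Seed engineered human myoblasts (HLA-B HiBit) in medium without dexamethasone containing 4 ng/ml IFN-beta; after 1 hr add compound titrations (top 46 uM final). Incubate 24 hrs at 37 C, lyse 10 min with HiBiT reagent, read luminescence.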

Sequence of Calcium and integrin-binding protein 1 (Homo sapiens) (Q99828 whole entry, looked up): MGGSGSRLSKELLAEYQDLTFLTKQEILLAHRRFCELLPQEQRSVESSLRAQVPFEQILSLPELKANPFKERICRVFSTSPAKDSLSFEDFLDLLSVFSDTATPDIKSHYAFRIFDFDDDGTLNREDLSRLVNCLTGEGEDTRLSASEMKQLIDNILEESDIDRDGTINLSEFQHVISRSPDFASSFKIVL
Sequence of Cytochrome P450 2D6 (Homo sapiens) (P10635 whole entry, looked up): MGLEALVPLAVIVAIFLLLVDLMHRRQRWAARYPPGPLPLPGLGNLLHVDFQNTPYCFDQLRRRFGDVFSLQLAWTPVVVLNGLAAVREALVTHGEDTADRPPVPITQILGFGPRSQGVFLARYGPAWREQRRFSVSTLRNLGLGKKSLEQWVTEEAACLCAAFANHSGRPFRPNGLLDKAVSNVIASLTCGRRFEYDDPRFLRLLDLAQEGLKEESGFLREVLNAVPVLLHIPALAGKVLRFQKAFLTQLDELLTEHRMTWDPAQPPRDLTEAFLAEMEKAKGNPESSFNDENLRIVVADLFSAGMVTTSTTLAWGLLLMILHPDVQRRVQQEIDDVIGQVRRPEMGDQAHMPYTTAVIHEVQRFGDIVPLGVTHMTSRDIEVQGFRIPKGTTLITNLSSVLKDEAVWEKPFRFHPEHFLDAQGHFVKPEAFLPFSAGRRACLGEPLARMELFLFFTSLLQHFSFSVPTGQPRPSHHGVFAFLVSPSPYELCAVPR

SMILES: CCC1C(=O)N(C)c2cnc(Nc3ccc(C(=O)NC4CCN(C)CC4)cc3OC)nc2N1C1CCCC1 (stereo not drawn)
- Potency [1]: inactive
- Potency [2]: inactive

SMILES: C=C1C(=O)O[C@@H]2/C=C(\CO)CC/C=C(\CO)[C@H](OC(C)=O)C(OC(=O)C(C)CC)C12 (stereo partly drawn)
- Potency [3]: inactive

SMILES: CC(=O)OC(C)(C)/C=C/C(=O)C(C)(O)C1C(O)CC2(C)C3CC=C(C(C)(C)C(=O)O)C(CC(=O)O)C3(C)C(=O)CC12C (stereo not drawn)
- Potency [3]: inactive

SMILES: O=C(NCC(=O)N1CCCC1)Nc1ccc2cnccc2c1
- Potency [4]: inactive
- Potency [3]: inactive
- Potency [2]: 12 µM (active)

SMILES: N#Cc1ccc(Nc2nc(-c3ccc(O)cc3O)cs2)cc1C(F)(F)F
- Potency [1]: 50.1 µM (active)
- Potency [2]: 5.35 µM (active)

SMILES: c1ccc(-c2cnn3cc(-c4ccc(OCCN5CCOCC5)cc4)cnc23)cc1
- Potency [3]: inactive

SMILES: O=C(Nc1ccc2[nH]nc(-c3ccncc3)c2c1)[C@@H]1CCN(CC(=O)N2CCN(c3ccc(-c4ncccn4)cc3)CC2)C1
- Potency [3]: inactive

SMILES: CC1=CC2/C=C(\C)CCC(O)C/C=C/C(=O)OC23C(=O)NC(CC(C)C)C3C1C (stereo not drawn)
- Potency [3]: inactive

SMILES: CCN(CC)C(=O)C(c1ccccc1)N1CCN(c2ccc(NC(=O)c3ccccc3-c3cccnc3)cc2F)CC1 (stereo not drawn)
- Potency [3]: inactive

SMILES: COc1nc2ccc(Br)cc2cc1[C@@H](c1ccccc1)[C@@](O)(CCN(C)C)c1cccc2ccccc12
- Potency [1]: 89.1 µM (active)
- Potency [2]: 7.56 µM (active)

SMILES: COc1ccc(C2Oc3c(OC)cc(CCCO)cc3C2COC2OC(CO)C(O)C(O)C2O)cc1OC (stereo not drawn)
- Potency [3]: inactive

SMILES: COc1cc(C(N)=O)nc(-c2ccccn2)c1O
- Potency [3]: inactive

SMILES: COC1=CC(=O)C=C(C)C12Oc1c(Cl)c(OC)cc(OC)c1C2=O (stereo not drawn)
- Potency [3]: inactive

SMILES: C[C@@H]1O[C@@H](O[C@H]2[C@H](O[C@H]3CC[C@@]4(C)C(CC[C@]5(C)C4C=C[C@]46OC[C@@]7(CCC(C)(C)C[C@H]74)[C@@H](O[C@@H]4O[C@@H](C)[C@H](O)[C@@H](O)[C@H]4O)C[C@]65C)[C@]3(C)CO)O[C@H](CO)[C@@H](O)[C@@H]2O[C@@H]2O[C@H](CO)[C@@H](O)[C@H](O)[C@H]2O)[C@H](O)[C@H](O)[C@H]1O (stereo partly drawn)
- Potency [3]: inactive

SMILES: Cc1[nH]c2ccc(F)cc2c1-c1nc2c3cccnc3c3ncccc3c2[nH]1
- Potency [3]: inactive

SMILES: COc1ccccc1C(=O)Nc1cccc(NC(=O)c2cccc(C)c2)c1
- Potency [3]: inactive

SMILES: C=C1C(=O)O[C@H]2C1CCC(C)=C1C(=O)C=C(C)[C@@]12O (stereo partly drawn)
- Potency [3]: inactive

SMILES: COC(=O)C[C@H]1C(C)(C)[C@H](OC(=O)c2ccccc2)C2CC3=C4CC(=O)O[C@@H](c5ccoc5)[C@]4(C)CCC3[C@@]1(C)C2=O (stereo partly drawn)
- Potency [3]: inactive

SMILES: C=C1[C@H]2CC[C@H](C(=O)O)[C@@]23CC[C@H](C3)C1(C)C
- Potency [3]: inactive

SMILES: OC(CC1c2ccccc2-c2cncn21)C1CCCCC1 (stereo not drawn)
- Potency [3]: inactive

SMILES: C=C1[C@@H](OC(C)=O)CC[C@@]2(C)[C@@H](OC(C)=O)[C@H](OC(C)=O)C3=C(C)C[C@H](OC(=O)C(C)CC)[C@@H]([C@@H](OC(C)=O)[C@H]12)C3(C)C (stereo partly drawn)
- Potency [3]: inactive

SMILES: CC(=O)OC1CC(C)C2(CCC3(CC(=O)OC3O)O2)C2(C)CCCC(C)(C)C12 (stereo not drawn)
- Potency [3]: inactive

SMILES: C=C1C(=O)OC2C=C(C)CC/C=C(\CO)CC(O)C12 (stereo not drawn)
- Potency [3]: inactive

SMILES: COc1ccc([C@H]2OC[C@H]3O[C@@H](O[C@H]4[C@@H]2NC[C@@H]4O)[C@H](O)[C@H]3O)cc1
- Potency [3]: inactive

SMILES: CCC(C)(NC(=O)C(CCC(N)=O)NC(=O)C1CC(O)CN1C(=O)C(C)(C)NC(=O)C(C)(C)NC(=O)C(CC(C)C)NC(=O)CNC(=O)C(NC(=O)C(C)(C)NC(=O)C(C)(C)NC(=O)C(C)(C)NC(=O)C(Cc1ccccc1)NC(C)=O)C(C)C)C(=O)N1CC(O)CC1C(=O)NC(C)(C)C(=O)NC(CO)Cc1ccccc1 (stereo not drawn) (Ac-F[Aib][Aib][Aib]VGL[Aib][Aib][Hyp]Q[Iva][Hyp][Aib][Phe(ol)]; configuration not given here)
- activity change, negative = inhibition [3]: 1.74% [at 12.4 µM]

SMILES: CC(=O)C1=CCC2C3CC=C4CC(O)CC(O)C4(C)C3C(O)CC12C (stereo not drawn)
- Potency [3]: inactive

SMILES: Cc1cc(-c2nc3cc(F)ccc3s2)ccc1NC(=O)[C@@H](N)CCCCN
- Potency [3]: inactive

SMILES: Nc1ncnc2c1nc(Cl)n2C1OC2COP(=O)(O)OC2C1O (stereo not drawn)
- Potency [3]: inactive

SMILES: COc1cc2c(cc1O)C1(Cc3ccc4c(c3C1O)OCO4)[N+](C)([O-])CC2 (stereo not drawn)
- Potency [3]: inactive

SMILES: CCCOc1ccc(CCc2nc3cc(-c4c(C)noc4C)ccc3n2CCN2CCOCC2)cc1
- Potency [3]: inactive

SMILES: C/C=C/[C@@H]1C=C[C@@H]2C[C@H](C)CC[C@H]2[C@]1(C)/C(O)=C1/C(=O)[C@@H](CO)N(C)C1=O
- Potency [3]: inactive

SMILES: C=C1C(=O)OC2CC(C)C(CCC(C)=O)=CCC12 (stereo not drawn)
- Potency [3]: inactive

SMILES: CCCCCOc1ccc(-c2ccc(-c3ccc(C(=O)N[C@H]4C[C@@H](O)[C@@H](O)NC(=O)[C@@H]5[C@@H](O)[C@@H](C)CN5C(=O)[C@H]([C@@H](C)O)NC(=O)[C@H]([C@H](O)[C@@H](O)c5ccc(O)cc5)NC(=O)[C@@H]5C[C@@H](O)CN5C(=O)[C@H]([C@@H](C)O)NC4=O)cc3)cc2)cc1 ({pTerphenylCO(4''-OnC5H11)}-[Orn(4R-OH,5R-OH)]T[Hyp][hTyr(3S-OH,4S-OH)]T[Pro(3S-OH,4S-Me)]; lactam 1-C)
- Potency [3]: inactive

SMILES: C=C1CC2[C@@]3(C)C=CC(=O)C(C)(C)C3=C(O)C(=O)[C@@]2(C)C2(C(=O)OC)C(=O)C(C)OC(=O)[C@@]12C (stereo partly drawn)
- Potency [3]: inactive

SMILES: O=C(NCc1ccccc1-c1ccccc1C(=O)NCCc1ccccn1)OCc1ccccc1
- Potency [3]: inactive

SMILES: O=c1ccc2ccc(OCCCCN3CCN(c4cccc5sccc45)CC3)cc2[nH]1
- Potency [3]: inactive

SMILES: CC(CCC1(O)OC2CC3C4CC=C5C[C@@H](O[C@@H]6O[C@H](CO)[C@@H](O[C@@H]7O[C@@H](C)[C@H](O)[C@@H](O)[C@H]7O)[C@H](O)[C@H]6O[C@@H]6O[C@@H](C)[C@H](O)[C@@H](O)[C@H]6O)CC[C@]5(C)C4CC[C@]3(C)[C@@]2(O)[C@@H]1C)CO[C@@H]1O[C@H](CO)[C@@H](O)[C@H](O)[C@H]1O (stereo partly drawn)
- Potency [3]: inactive

SMILES: C=C(NC(=O)C(=C)NC(=O)c1csc(C2=NC3c4csc(n4)C4NC(=O)c5csc(n5)C(C(C)(O)C(C)O)NC(=O)C5CSC(=N5)/C(=C/C)NC(=O)C(C(C)O)NC(=O)c5csc(n5)C3(CC2)NC(=O)C(C)NC(=O)C(=C)NC(=O)C(C)NC(=O)C(C(C)CC)NC2C=Cc3c(C(C)O)cc(nc3C2O)C(=O)OC4C)n1)C(N)=O (stereo not drawn)
- Potency [3]: inactive

SMILES: CCCCOc1ccc(S(=O)(=O)n2c(C)nc3ccccc32)cc1
- Potency [3]: inactive

SMILES: C/C=C(\C)C(=O)OC1C=C(C)CC(OC(=O)c2ccc(O)cc2)C2C1(C)CCC2(O)C(C)C (stereo not drawn)
- Potency [3]: inactive

SMILES: COc1cc(O)cc(/C=C/c2cccc(O)c2)c1
- Potency [3]: inactive

SMILES: NC(=O)c1cccc2[nH]c(-c3ccc(C4CCCN4)cc3F)nc12 (stereo not drawn)
- Potency [3]: inactive

SMILES: CCCN(CCc1ccsc1)C1CCc2c(O)cccc2C1 (stereo not drawn)
- Potency [3]: inactive

SMILES: Clc1ncoc1-c1c[nH]c2ccccc12
- Potency [3]: inactive

SMILES: COc1ccc([C@H]2Cc3cccc(O)c3C(=O)O2)cc1OC
- Potency [3]: inactive

SMILES: COc1cc(/C=C2\CC[C@H]3COC[C@@H](c4cc(F)c(F)c(F)c4)N3C2=O)ccc1-n1cnc(C)c1
- Potency [3]: inactive

SMILES: CC1OC(OC2C(O)COC(O[C@@H]3[C@@H](O)[C@@H](O)[C@H](OC4C(OC(=O)[C@]56CCC(C)(C)CC5C5=CCC7[C@@]8(C)C[C@H](O)[C@H](OC9OC(CO)C(O)C(O)C9O)[C@@](C)(CO)C8[C@H](O)C[C@@]7(C)[C@]5(C)CC6)OCC(O)C4O)O[C@H]3C)C2O)C(O)C(O)C1O (stereo partly drawn)
- activity change, negative = inhibition [3]: -1.65% [at 12.4 µM]

SMILES: C=C1CCC[C@]2(C)CC/C(=C(/CO)C(=O)OC)C[C@@H]12
- Potency [3]: inactive

SMILES: C=CC(C)(C)C12CC3C(=O)N4C(CC5(C(C)(C)C=C)c6ccccc6NC45)C(=O)N3C1Nc1ccccc12 (stereo not drawn)
- Potency [3]: inactive

SMILES: C/C=C(\C)C(=O)O[C@H]1C[C@](C)(O)[C@H]2CC=C(C)[C@H]2[C@@H]2OC(=O)[C@H](C)[C@H]21
- Potency [3]: inactive

SMILES: CC(=O)O[C@@H]1[C@H](O[C@@H]2O[C@@H](CO)[C@H](O)[C@H]2O)[C@@H](O[C@@H]2O[C@@H](C)[C@H](O[C@@H]3OC[C@@H](O)[C@H](O)[C@H]3O)[C@@H](O)[C@H]2O)[C@H](OC(=O)[C@]23CCC(C)(C)C[C@H]2C2=CCC4[C@@]5(C)CC[C@H](O[C@@H]6O[C@H](C(=O)O)[C@@H](O)[C@H](O)[C@H]6O[C@@H]6O[C@H](CO)[C@H](O)[C@H](O)[C@H]6O)[C@@](C)(C=O)C5CC[C@@]4(C)[C@]2(C)C[C@H]3O)O[C@@H]1C (stereo partly drawn)
- activity change, negative = inhibition [3]: 1.08% [at 12.4 µM]

SMILES: Cn1ncc(Cl)c1-c1cc(C(=O)N[C@H](CN)Cc2ccc(F)c(F)c2)oc1Cl
- Potency [3]: inactive

SMILES: Cc1[nH]c2ccccc2c1CCNCc1ccc(/C=C/C(=O)NO)cc1
- Potency [3]: inactive

Reference: PubChem BioAssay (NCATS)
